Data on 29 compounds can be found in PubChem BioAssay AID489042 (NMMLSC, 2010).

Several values for one entry are separate records, joined by “and”; a condition that tells them apart may be missing. Identical values can stand only once. Where a structure was tested more than once in an assay, its records may differ in their call. Activity calls are given as the source filed them. Cut-off read from the data, not from the text of the source: active = inhibition score above about 11; inactive = the rest.

The nature of this experiment: yeast proliferation inhibition, dose response, BY4741, OD595, 24 h (AID 489042). The note with it: S. cerevisiae BY4741 growth, stronger effect = higher value.
With `CC(C)OC(=O)c1ccc2nc3ccccc3nc2c1`, the inhibition score was 10 (inactive). Consider `N#CCc1nn(-c2ccccc2)c2ncnc(N)c12`, for which the inhibition score was 0 (inactive). Regarding `c1ccc2nc3ccccc3nc2c1`, the inhibition score is 21 (active). Next, `C#CCSc1nnc(-c2ccc([N+](=O)[O-])cc2)o1`: 0 (inactive); `O=C1c2c(O)ccc(O)c2C(=O)c2c(NCCNCCO)ccc(NCCNCCO)c21`: 0 (inactive); `COc1ccc2cc(C3CC(c4ccco4)=NN3S(=O)(=O)c3ccccc3)c(Cl)nc2c1` (centres undefined): 0 (inactive). Next, `CCC(=Nc1ccccc1O)C1=C(O)CC(c2ccccc2)CC1=O` (centres undefined): 10 (inactive). Consider `Cc1ccc(-c2nn(C(C)(C)C)c3ncnc(N)c23)cc1`, for which the inhibition score was 21 (active). In the case of `COc1ccc2nc3ccccc3nc2c1` it was 10 (inactive) and 21 (active); in that of `COc1cccc2nc3cc(C)c(C)cc3nc12`, 10 (inactive); in that of `Cc1cc2nc3ccc(N(C)C)cc3nc2cc1N`, 0 (inactive).

For the compound `COc1ccc2nc3ccccc3nc2c1NC(=O)c1ccccc1Cl`, the inhibition score was 0 (inactive). Regarding `COc1ccc2nc3cccc(OC)c3nc2c1`, the inhibition score was 10 (inactive). Regarding `Cc1cccc2nc3ccccc3nc12`, the inhibition score is 10 (inactive). Turning to `COc1ccc2c(c1)c1nnc(SC)nc1n2C`, the inhibition score was 21 (active). `O=C(Nc1cccc(Cl)c1)Nc1ccc2nccnc2c1`: the inhibition score was 0 (inactive).

As to `COc1ccc2c3c(cccc13)N(C)N=C2C`, the inhibition score was 10 (inactive). With `Cc1ccccc1NC(=O)c1cccc2nc3ccccc3nc12`, the inhibition score is 0 (inactive). In the case of `C=CCSc1nnc(-c2ccc([N+](=O)[O-])cc2)o1` it was 10 (inactive); in that of `NC(=O)CSc1nnc(-c2ccc([N+](=O)[O-])cc2)o1`, 0 (inactive); in that of `O=C(O)c1cnc2ccccc2n1`, 0 (inactive). As to `O=C(c1cccc2nc3ccccc3nc12)N1CCOCC1`, the inhibition score is 0 (inactive). Consider `FC(F)(F)c1nc2cc3nc4ccccc4[nH]c3cc2n1`, for which the inhibition score is 0 (inactive). Turning to `CC(C)(C)Nc1ncnc2c1cnn2-c1ccccc1`, the inhibition score was 10 (inactive). For the compound `COc1ccc2nc3ccccc3[n+]([O-])c2c1`, the inhibition score is 0 (inactive). As for `Cc1cc(C)c2[nH]c3nc(SCC(=O)O)nnc3c2c1`, the inhibition score was 0 (inactive).

`CC(C)(C)n1nc(-c2ccc(F)cc2)c2c(N)ncnc21`: the inhibition score is 21 (active). For `CSc1nnc(-c2ccc([N+](=O)[O-])cc2)o1`, the inhibition score was 0 (inactive). With `O=C(OCc1c(F)cccc1Cl)c1cnc2ccccc2n1`, the inhibition score is 0 (inactive).
